# Results filed as inconclusive are left out. Where a structure was tested more than once in an assay, its records may differ in their call. Calls of active or inactive are those of the source. Rule for the calls: active = hit-call score of the fitted dose curve at least 0.9, where 1 is the maximum; inconclusive = response in the unintended direction; inactive = score below 0.9.
# Read-out: Cytochrome P450 2B6 (Homo sapiens) (UniProt P20813)
# Assay: CLD_CYP2B6_24hr: CellzDirect (CLD) Gene Expression Assay for xenobiotic metabolism (CYP2B6) at 24 hours (AID 2283686)
# Experimental: CLD_24hr is a cell-based, multiplexed-readout assay that uses hepatocyte, a human liver primary cell, with measurements taken at 24 hours after chemical dosing in a 96-well plate.CLD_CYP2B6_24hr is one of 16 assay component(s) measured or calculated from the CLD_24hr assay. It is designed to make measurements of mRNA induction, a form of inducible reporter, as detected with chemiluminescence signals by Quantitative Nuclease Protection Assay (qNPA) technology.Data from the assay component CLD_CYP2B6_24hr was analyzed at the endpoint, CLD_CYP2B6_24hr, in the positive analysis fitting direction relative to DMSO as the negative control and baseline of activity. Using a type of inducible reporter, gain-of-signal activity can be used to understand changes in the reporter gene as they relate to the gene CYP2B6. Furthermore, this assay endpoint can be referred to as a primary readout. To generalize the intended target to other relatable targets, this assay endpoint is annotated to the cyp intended target family, where subfamily is xenobiotic metabolism.
# Human hepatocyte cultures were treated daily for two consecutive days with fresh dosing solutions containing appropriate concentrations of the 320 ToxCast chemicals (chemical identities were blinded to CellzDirect and other ToxCast collaborators), vehicle control (0.2% DMSO), and positive control inducers as summarized in Table 1. Due to the large number of treatment groups and chemicals examined, the ToxCast chemicals were divided into two groups (spanning two independent cultures of hepatocytes from separate donor preparations (Hu778: ToxCast plates 1 and 2; Hu776: ToxCast plates 3 and 4). Each preparation of human hepatocyte cultures was treated with respective vehicle control, medium only control, set of six positive controls/reference chemicals for the five hepatic receptor pathways, and a subset of eight of the ToxCast chemicals (indoxacarb, pyrithiobac-sodium, norflurazon, cyhalofop-butyl, methomyl, thiram, acetochlor, and propiconazole). These replicate data, coupled with internal replicates designed within the blinded ToxCast chemical library, provided additional data to evaluate interindividual differences between hepatocyte preparations and their potential impact on chemical profiles.Cell morphology and integrity were evaluated using phase-contrast microscopy as an indicator of hepatocyte cell health (Tyson & Green, 1987). Cultures for each treatment group (i.e., media, vehicle [0.2% DMSO], positive control inducers [multiple concentrations], and the ToxCast chemicals [multiple concentrations]) were observed and cell morphology was assessed relative to vehicle control cultures at each harvest time point (0, 6, 24, or 48 h). […] Images were evaluated at the conclusion of the study to assess changes in cell integrity and account for the effects of chemical exposure on uncharacteristic changes in concentration-dependent gene expression profiles. The results from these determinations of apparent cytotoxicity were annotated (yes/no) alongside the corresponding qNPA data for reference.At the conclusion of each treatment period, hepatocyte cultures (96-well) were washed with 1 volume of HBSS, lysed by addition of 25 ul ArrayPlate lysis buffer (HTG, Tucson, AZ), and 70 ul/well of Denaturation Oil, denatured by incubation at 95C for 10 min, and frozen at approximately -70C until analysis by nuclease protection assay (qNPA) (Roberts et al., 2007). For qNPA analysis, cell lysates were thawed at 50C for approximately 30 min, qNPA probes were added, and samples were incubated at 95C for 10 min to begin the detection process by denaturing the target RNA, dissociating the duplexes and secondary structure hybridization. At the conclusion of the hybridization period, S1 nuclease reagent was added to each sample to digest all nonprotected nucleotides at 50C for 60-90 min. […]
Structure (SMILES),AC50,outcome
COC(=O)c1cccc(C)c1S(=O)(=O)NC(=O)Nc1nc(OCC(F)(F)F)nc(N(C)C)n1,4.98 µM (active),
CC(C)(c1ccc(O)cc1)c1ccc(O)cc1,,inactive
c1ccc(Nc2ccccc2)cc1,6.82 µM (active),
CCSC(=O)N(CC(C)C)CC(C)C,,inactive
COC(=O)c1ccccc1S(=O)(=O)NC(=O)Nc1nc(OC(F)F)cc(OC(F)F)n1,,inactive
N#CSCSc1nc2ccccc2s1,,inactive
CCNc1nc(N)nc(Cl)n1,,inactive
CCCCCCC(C)OC(=O)COc1nc(F)c(Cl)c(N)c1Cl (stereo not given),,inactive
O=C(Nc1ccc([N+](=O)[O-])cc1Cl)c1cc(Cl)ccc1O,,inactive
CSC(=O)c1cccc2nnsc12,,inactive
CCOC(=O)COc1cc(-n2ncc(C(F)(F)F)c(C)c2=O)c(F)cc1Cl,6.56 µM (active),
Cc1nn(C)c(Oc2ccccc2)c1C=NOCc1ccc(C(=O)OC(C)(C)C)cc1,20 µM (active),
CCCN(CCC)c1c([N+](=O)[O-])cc(C(F)(F)F)c(N)c1[N+](=O)[O-],4.48 µM (active),
CCCCC(CC)CN1C(=O)C2C3C=CC(C3)C2C1=O (stereo not given),9.04 µM (active),
CCCCC(CC)COC(=O)c1ccccc1C(=O)O (stereo not given),5.12 µM (active),
C#CCOC(=O)[C@@H](C)Oc1ccc(Oc2ncc(Cl)cc2F)cc1,0.000411 µM (active),
CCCOC(=O)NCCCN(C)C,,inactive
O=C(O)C1(C(=O)Nc2ccc(Cl)cc2Cl)CC1,,inactive
CCC(C)OC(=O)N1CCCCC1CCO (stereo not given),,inactive
CN(C)C(=O)Nc1ccc(Cl)c(Cl)c1,2.49 µM (active),

Structure (SMILES),AC50,outcome
COc1nc(C)nc(NC(=O)NS(=O)(=O)c2ccccc2OCCCl)n1,,inactive
CC(C)(C)[C@@H](O)[C@@H](Cc1ccc(Cl)cc1)n1cncn1,2 µM (active),
COC(=O)c1ccc(CNS(C)(=O)=O)cc1S(=O)(=O)NC(=O)Nc1nc(OC)cc(OC)n1,,inactive
CCN(CC)C(=O)c1cccc(C)c1,20 µM (active),
COC(=O)c1ccc(I)cc1S(=O)(=O)NC(=O)Nc1nc(C)nc(OC)n1,,inactive
CCCN(CCC)C(=O)SCC,0.0274 µM (active),inactive
COC(=O)c1c(Cl)nn(C)c1S(=O)(=O)NC(=O)Nc1nc(OC)cc(OC)n1,,inactive
CC1(C)C(C=C(Cl)Cl)C1C(=O)OCc1cccc(Oc2ccccc2)c1 (stereo not given),7.12 µM (active),
CCCCOCCOCCOCc1cc2c(cc1CCC)OCO2,1.9 µM (active),
C=CCOC(Cn1ccnc1)c1ccc(Cl)cc1Cl (stereo not given),0.135 µM (active),
CCN(Cc1c(F)cccc1Cl)c1c([N+](=O)[O-])cc(C(F)(F)F)cc1[N+](=O)[O-],0.365 µM (active),
CCOC(=O)NCCOc1ccc(Oc2ccccc2)cc1,12.1 µM (active),
CCCCCOC(=O)COc1cc(N2C(=O)C3=C(CCCC3)C2=O)c(F)cc1Cl,,inactive
CCCCOC(=O)C(C)Oc1ccc(Oc2ccc(C(F)(F)F)cn2)cc1 (stereo not given),,inactive
COC(=O)CSc1cc(N=c2sc(=O)n3n2CCCC3)c(F)cc1Cl,2.48 µM (active),
CCOC(=O)C(C)Oc1ccc(Oc2cnc3cc(Cl)ccc3n2)cc1 (stereo not given),,inactive
CCCCOC(=O)[C@@H](C)Oc1ccc(Oc2ccc(C(F)(F)F)cn2)cc1,,inactive
Oc1ccc(C(c2ccc(O)cc2)C(Cl)(Cl)Cl)cc1,,inactive
c1ccc2[nH]c(-c3cscn3)nc2c1,,inactive
